# According to PubChem BioAssay (Tox21):
# Results filed as inconclusive are left out. Entries that show only a call come without a potency. The source made the active and inactive calls. Unless noted, calls come from the whole dose curve; as a rule, active = well fitted curve in the direction sought with a large enough effect in the repeat runs; inconclusive = weak or mixed curves; inactive = no such curve, though single readings can be large; an effect the other way counts as inactive or inconclusive.
# Tests used:
# [1] = target: Nuclear receptor subfamily 1 group I member 2 (Homo sapiens) (UniProt O75469); assay: Human pregnane X receptor (PXR) activation by small molecules, qHTS assay (AID 1346985); note: nearly all actives have a fitted effect of over 40% in size; note: potency is the fitted concentration of half-maximal effect
# How it was run: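 DPX-2 cells (HepG2 co-transfected with a PXR response element and a CYP3A4-promoter luciferase construct) were seeded at 2,000 per well, rested 5 hr at 37C, then exposed to DMSO-dissolved compounds for 24 hr. Activation was read as luciferase luminescence.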
# [2] = target: Androgen receptor (Homo sapiens) (UniProt P10275); assay: qHTS assay to identify small molecule antagonists of the androgen receptor (AR) signaling pathway (AID 743035; active = well fitted inhibition curve with a large enough effect in the signal ratio in the repeat runs, not every such curve was filed as active; the % refers to the signal ratio; note: potency is the fitted concentration of half-maximal effect)
# How it was run: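 Antagonism is scored as loss of R1881-driven beta-lactamase reporter expression in HEK293 cells carrying the reporter under a UAS element, after 16 h co-treatment at 37C and a 2 h room-temperature FRET substrate read.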
# [3] = target: Androgen receptor (Homo sapiens) (UniProt P10275); assay: qHTS assay to identify small molecule agonists of the androgen receptor (AR) signaling pathway (AID 743036; active = well fitted activation curve with a large enough effect in the signal ratio in the repeat runs, with a control signal flat, not every such curve was filed as active; the % refers to the signal ratio; note: potency is the fitted concentration of half-maximal effect)
# How it was run: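 AR-UAS-bla HEK293 cells, plated 4 h before dosing, were treated with compound for 16 h at 37C. beta-Lactamase reporter read after 2 h with LiveBLAzer B/G FRET substrate at room temperature.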
# [4] = target: Androgen receptor (Homo sapiens) (UniProt P10275); assay: qHTS assay to identify small molecule agonists of the androgen receptor (AR) signaling pathway using the MDA cell line (AID 743040; note: nearly all actives have a fitted effect of over 20% in size; note: potency is the fitted concentration of half-maximal effect)
# How it was run: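 MDA-kb2 breast carcinoma cells carrying MMTV-luciferase (responsive to AR and GR), plated 5 h then treated 16 h with compounds at 37C, 0% CO2. Read-out was ONE-Glo luminescence after 30 min at room temperature.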
# [5] = target: Androgen receptor (Homo sapiens) (UniProt P10275); assay: qHTS assay to identify small molecule antagonists of the androgen receptor (AR) signaling pathway using the MDA cell line (AID 743042; note: nearly all actives have a fitted effect of over 55% in size; note: potency is the fitted concentration of half-maximal effect)
# How it was run: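 MDA-kb2 breast carcinoma cells carrying MMTV-luciferase (AR/GR responsive) were co-treated with compounds and the agonist R1881 for 16 h at 37C. Inhibition read as ONE-Glo luminescence; CellTiter-Fluor fluorescence measured in parallel for cytotoxicity.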
# [6] = qHTS assay for small molecule agonists of the p53 signaling pathway (AID 651631; calls by dose curve; note: nearly all actives have a fitted effect of over 15% in size)
# How it was run: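 HCT-116 cells carrying a beta-lactamase reporter under p53 response elements were dosed with compound for 16 h at 37 °C. LiveBLAzer B/G FRET substrate was then added for 2 h at room temperature, and fluorescence intensity was read to detect pathway agonism.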
# [7] = target: Glucocorticoid receptor (Homo sapiens) (UniProt P04150); assay: qHTS assay to identify small molecule antagonists of the glucocorticoid receptor (GR) signaling pathway (AID 720692; active = well fitted inhibition curve with a large enough effect in the signal ratio in the repeat runs, not every such curve was filed as active; the % refers to the signal ratio)
# How it was run: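 Cells plated, rested 4 h at 37 C/5% CO2; compounds in DMSO pin-transferred; dexamethasone added to 5 nM final; 18 h at 37 C; B/G FRET substrate added, 2 h room temperature; fluorescence measured.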
# [8] = qHTS assay for small molecule disruptors of the mitochondrial membrane potential (AID 720635); note: potency is the fitted concentration of half-maximal effect
# How it was run: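 HepG2 cells exposed to compound 1 hr at 37C, then Mito-MPS dye 30 min. Ratio read of aggregate (540/590 nm) versus monomer (490/535 nm) fluorescence.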
# Chain of Glucocorticoid receptor (Homo sapiens) (P04150 whole entry, looked up): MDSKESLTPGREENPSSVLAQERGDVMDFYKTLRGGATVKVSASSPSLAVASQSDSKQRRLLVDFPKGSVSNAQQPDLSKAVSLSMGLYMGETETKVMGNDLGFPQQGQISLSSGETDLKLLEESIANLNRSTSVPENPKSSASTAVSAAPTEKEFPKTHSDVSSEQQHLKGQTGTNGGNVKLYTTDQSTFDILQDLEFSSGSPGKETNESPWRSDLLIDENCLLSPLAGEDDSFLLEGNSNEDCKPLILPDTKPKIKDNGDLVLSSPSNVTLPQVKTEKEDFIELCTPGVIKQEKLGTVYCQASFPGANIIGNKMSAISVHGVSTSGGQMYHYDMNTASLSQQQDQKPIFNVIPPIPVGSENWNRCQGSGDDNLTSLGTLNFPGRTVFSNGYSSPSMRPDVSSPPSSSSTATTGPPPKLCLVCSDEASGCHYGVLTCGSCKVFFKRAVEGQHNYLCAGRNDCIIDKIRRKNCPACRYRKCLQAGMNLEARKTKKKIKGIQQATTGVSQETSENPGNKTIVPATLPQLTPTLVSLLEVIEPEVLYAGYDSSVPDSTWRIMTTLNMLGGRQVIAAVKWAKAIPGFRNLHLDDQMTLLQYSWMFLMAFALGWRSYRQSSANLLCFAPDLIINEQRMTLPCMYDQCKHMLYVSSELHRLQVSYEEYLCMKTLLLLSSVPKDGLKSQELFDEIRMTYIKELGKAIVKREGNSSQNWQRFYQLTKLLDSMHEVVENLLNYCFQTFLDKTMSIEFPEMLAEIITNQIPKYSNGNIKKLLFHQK
# Chain of Androgen receptor (Homo sapiens) (P10275 whole entry, looked up): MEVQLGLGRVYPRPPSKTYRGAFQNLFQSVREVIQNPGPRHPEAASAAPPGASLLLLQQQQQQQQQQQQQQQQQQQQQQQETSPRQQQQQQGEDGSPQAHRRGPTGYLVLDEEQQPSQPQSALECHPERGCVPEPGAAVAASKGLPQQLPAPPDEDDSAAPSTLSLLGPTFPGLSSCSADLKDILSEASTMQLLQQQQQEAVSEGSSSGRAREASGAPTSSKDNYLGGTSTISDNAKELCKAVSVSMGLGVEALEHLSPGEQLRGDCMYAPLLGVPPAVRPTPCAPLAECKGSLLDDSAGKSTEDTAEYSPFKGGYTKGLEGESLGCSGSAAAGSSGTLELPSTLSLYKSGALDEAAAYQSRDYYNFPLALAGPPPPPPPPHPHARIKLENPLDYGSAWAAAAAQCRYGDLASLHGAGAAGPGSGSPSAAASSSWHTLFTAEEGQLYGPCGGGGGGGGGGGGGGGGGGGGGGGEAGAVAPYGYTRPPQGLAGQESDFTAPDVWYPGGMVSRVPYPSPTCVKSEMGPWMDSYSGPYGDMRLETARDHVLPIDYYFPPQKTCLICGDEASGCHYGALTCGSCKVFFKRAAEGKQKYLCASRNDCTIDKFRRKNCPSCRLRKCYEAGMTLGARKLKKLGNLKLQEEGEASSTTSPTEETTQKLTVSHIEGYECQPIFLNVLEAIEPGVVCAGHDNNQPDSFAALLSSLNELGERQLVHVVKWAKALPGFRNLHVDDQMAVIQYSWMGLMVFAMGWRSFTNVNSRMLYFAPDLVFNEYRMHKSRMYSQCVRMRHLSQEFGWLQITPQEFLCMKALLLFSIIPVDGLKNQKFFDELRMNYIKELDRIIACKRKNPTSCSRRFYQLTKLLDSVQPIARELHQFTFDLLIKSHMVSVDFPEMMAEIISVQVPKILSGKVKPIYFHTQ
compound,measurement,setting,value
COc1ccc2c3c1O[C@H]1C(=O)CC[C@H]4[C@@H](C2)N(C)CC[C@]314,Potency,[1],inactive
C[C@]12CC[C@H]3[C@@H](CCC4=C(Cl)C(=O)CC[C@@]43C)[C@@H]1CC[C@@H]2O,Potency,[2],inactive
same,Potency,[3],0.003 µM (active)
same,Potency,[4],0.0019 µM (active)
same,Potency,[5],inactive
C#CCN1CC(=O)N(COC(=O)C2C(C=C(C)C)C2(C)C)C1=O (configuration not stated),Potency,[6],inactive
same,Potency,[7],inactive
same,Potency,[1],inactive
CC(=O)OC1CN2CCC1CC2 (configuration not stated),Potency,[7],inactive
same,Potency,[1],inactive
CCC/C=C/C=C/C(=O)O[C@H]1/C(=C/C(=O)OC)C[C@H]2C[C@H]([C@@H](C)O)OC(=O)C[C@H](O)C[C@@H]3C[C@H](OC(C)=O)C(C)(C)[C@](O)(C[C@@H]4C/C(=C/C(=O)OC)C[C@H](/C=C/C(C)(C)[C@]1(O)O2)O4)O3,Potency,[8],0.0038 µM (active)
CN(C)[C@H](Cc1ccccc1)c1ccccc1,Potency,[8],inactive
same,Potency,[1],inactive
COC1=CC=C2[C@H]3Cc4ccc(OC)c5c4[C@@]2(CCN3C)[C@H]1O5,Potency,[6],inactive
same,Potency,[8],inactive
same,Potency,[7],inactive
C[N+]1([O-])[C@@H]2CC(OC(=O)[C@H](CO)c3ccccc3)C[C@H]1[C@@H]1O[C@@H]12 (some centres not stated),Potency,[8],inactive
same,Potency,[7],inactive
same,Potency,[2],inactive
same,Potency,[4],inactive
same,Potency,[5],inactive
O=C(C[C@@H]1NCCC[C@H]1O)Cn1cnc2cc(Br)c(Cl)cc2c1=O,Potency,[6],inactive
same,Potency,[1],inactive
C[N+]1(C)CCCCC1COC(=O)C(O)(c1ccccc1)c1ccccc1 (configuration not stated),Potency,[7],inactive
same,Potency,[2],inactive
same,Potency,[3],inactive
same,Potency,[4],inactive
same,Potency,[5],inactive
CCON=O,Potency,[8],inactive
same,Potency,[7],inactive
C[C@]12CC[C@H]3[C@@H](CCC4=C(O)C(=O)CC[C@@H]43)[C@@H]1CC[C@@H]2OC(=O)CCC1CCCC1,Potency,[6],inactive
same,Potency,[8],inactive
same,Potency,[1],inactive
CC[N+](C)(CC)CCOC(=O)C(O)(c1ccccc1)c1ccccc1,Potency,[6],inactive
same,Potency,[8],inactive
same,Potency,[7],inactive
same,Potency,[1],inactive
CCC(=O)O[C@@](Cc1ccccc1)(c1ccccc1)[C@@H](C)CN(C)C,Potency,[8],inactive
CCOc1ccc2c3c1O[C@H]1[C@@H](O)C=C[C@H]4[C@@H](C2)N(C)CC[C@@]341,Potency,[7],inactive
O=C(CS(=O)C(c1ccccc1)c1ccccc1)NO (configuration not stated),Potency,[8],inactive
C=CCN1CC[C@]23c4c5ccc(O)c4O[C@H]2[C@@H](O)C=C[C@H]3[C@H]1C5,Potency,[8],inactive
same,Potency,[2],inactive
same,Potency,[3],inactive
same,Potency,[4],inactive
same,Potency,[5],inactive
Oc1cccc[c]1[Hg][Cl],Potency,[8],11.1 µM (active)
same,Potency,[2],6.74 µM (active)
same,Potency,[4],inactive
same,Potency,[5],4.22 µM (active)
[2H]C([2H])([2H])[C@H](N)Cc1ccccc1,Potency,[7],inactive
same,Potency,[2],inactive
same,Potency,[4],inactive
same,Potency,[5],inactive
same,Potency,[1],inactive
CCCC(=O)OC(C(Cl)(Cl)Cl)P(=O)(OC)OC (configuration not stated),Potency,[2],inactive
same,Potency,[3],inactive
same,Potency,[4],33.5 µM (active)
same,Potency,[5],inactive
CC(=O)OO,Potency,[6],inactive
same,Potency,[8],inactive
COc1ccc2c(c1)C13CCCC[C@@H]1C(C2)N(C)CC3 (some centres not stated),Potency,[8],inactive
same,Potency,[1],inactive
CN1CCCC(=C(c2cccs2)c2cccs2)C1,Potency,[2],inactive
same,Potency,[3],inactive
same,Potency,[4],inactive
same,Potency,[5],inactive
CCN(CC)C(=O)N[C@H]1C[C@@H]2c3cccc4[nH]cc(c34)C[C@H]2N(C)C1,Potency,[6],inactive
same,Potency,[2],inactive
same,Potency,[3],inactive
same,Potency,[4],inactive
same,Potency,[5],inactive
same,Potency,[1],25.1 µM (active)
Cc1nnc2n1-c1ccc(Cl)cc1C(c1ccccc1)=NC2,Potency,[6],inactive
CCN1C[C@]2(COC)[C@H](O)C[C@H](OC)[C@@]34[C@@H]5C[C@@]6(O)[C@H](OC(=O)c7ccccc7)[C@@H]5[C@@](OC(C)=O)([C@@H]([C@H](OC)[C@H]23)[C@@H]14)[C@@H](O)[C@@H]6OC,Potency,[6],inactive
same,Potency,[1],inactive
Oc1ccc2c3c1O[C@H]1[C@@H](O)CC[C@@]4(O)[C@@H](C2)N(CC2CCC2)CC[C@]314,Potency,[5],inactive
same,Potency,[1],inactive
C[C@]12CC[C@H](OS(=O)(=O)O)CC1=CC[C@@H]1[C@@H]2CC[C@]2(C)C(=O)CC[C@@H]12,Potency,[6],inactive
same,Potency,[2],inactive
same,Potency,[4],21.1 µM (active)
same,Potency,[5],inactive
same,Potency,[1],inactive
CC(Cc1ccccc1)NC=O (configuration not stated),Potency,[8],inactive
same,Potency,[1],inactive
CCC1(CC)C(=O)NC(=O)N(C)C1=O,Potency,[8],inactive
O=C1CN(O)C(c2ccccc2)=c2cc(Cl)ccc2=N1,Potency,[6],inactive
same,Potency,[8],inactive
same,Potency,[7],inactive
same,Potency,[2],inactive
same,Potency,[3],inactive
same,Potency,[4],inactive
same,Potency,[5],inactive
same,Potency,[1],inactive
CNC(=O)OCC[N+](C)(C)C,Potency,[8],inactive
same,Potency,[1],inactive
C=C[C@H]1CN2CC[C@H]1C[C@@H]2[C@@H](O)c1ccnc2ccccc12,Potency,[8],8.41 µM (active)
same,Potency,[1],inactive
C[C@@H](CO)NC(=O)[C@@H]1C=C2c3cccc4[nH]cc(c34)C[C@H]2N(C)C1,Potency,[8],9.44 µM (active)
same,Potency,[7],inactive
same,Potency,[2],inactive
same,Potency,[4],26.6 µM (active)
same,Potency,[5],inactive
